About 83,000 compounds went through this panel and 20% of them were active in at least one assay; those are over-represented in the sample as a whole.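 Cell lines were cultured in 96-well plates, exposed to a single compound concentration, and assessed for percent growth 48 hours later.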 A number with no mark means an inactive call. Active and inactive are the calls of the source. How the source made its calls: active means growth percent below 10; inactive means the rest.

The test system of one test is BT-549 breast. As to the kind of experiment: NCI-60 one-dose screen, 48 h (100 = growth as untreated, 0 = no growth, -100 = all killed). The note with it: 10 µM unless noted.
Regarding `CCSc1nnc(Nc2ccc(C(C)C)cc2)s1`, the growth is 103%.

Consider `O=C(Cc1c(F)cccc1Cl)Nc1ccc(S(=O)(=O)Nc2ncccn2)cc1`, for which the growth was 90.8%.

With `CC1(C)OC2COC3(C(=O)O)OC(C)(C)OC3C2O1` (stereo not drawn), the growth is 106%.

For the compound `COc1cc(-n2nc(C(=O)Nc3ccc(C(=O)O)cc3)nc2-c2ccccc2)cc(OC)c1OC`, the growth is 105%.

For `CN1CCN(CCCOc2ccc3nc(Nc4ccc(C(F)(F)F)c(Cl)c4)ccc3c2)CC1`, the growth is 80.9%.

`COc1ccc(S(=O)(=O)NCCNc2nccc(-c3c(-c4ccccc4)nc4sccn34)n2)cc1`: the growth was 34.7%.

In the case of `O=c1[nH]c(-c2cn(-c3ccc(Cl)cc3)nn2)nc2ccccc12`, the growth was 79.6%.

Take `COc1ccc(S(=O)(=O)Nc2cc(/C=C\c3cc(OC)c(OC)c(OC)c3)cc(OC)c2OC)cc1OC`: the growth is 47%.

`COc1ccc(-c2nc3sccn3c2-c2ccnc(NCCNS(=O)(=O)c3ccc(C(F)(F)F)cc3)n2)cc1`: the growth is 2.22% (active).

Regarding `CCN(CC)CCSc1c2ccc(Cl)cc2nc2ccc(OC)cc12`, the growth was 107%.

`COc1ncc(-c2ccc3ncnc(Nc4cccc(Cl)c4)c3c2)cc1NS(=O)(=O)CCN1CCOCC1`: the growth is -4.07% (active).

Take `O=c1[nH]c(CN2CCN(c3ccccc3F)CC2)nc2sc3c(c12)CCC3`: the growth is 98.8%.

For the compound `O=C(Nc1cccc(Cl)c1)c1cc([N+](=O)[O-])ccc1O`, the growth was 66.5%.

As for `Cc1cc(N/C=c2\sc3ncnn3c2=O)no1`, the growth was 104%.

Regarding `c1ccc2c(c1)Oc1ccccc1C2C1c2ccccc2Oc2ccccc21`, the growth is 106%.

Regarding `CC(C)CCN(CCCNc1c2c(nc3ccccc13)CCCC2)CCC(C)C`, the growth is 91.3%.

With `COc1cc(/C=C/C(=O)c2ccccc2O)ccc1OCCCOc1cc2c(cc1OC)C(=O)N1CCC[C@H]1C=N2`, the growth is -4.28% (active).

On to `O=C1NC(Cc2c[nH]c3ccccc23)C(=O)N1Cc1ccc(Cl)cc1` (stereo not drawn), for which the growth was 96.3%.

As for `COc1ccc(C2CC(c3cccs3)=NN2c2ccc(S(=O)(=O)NC(=O)NCc3cccc(OC)c3)cc2)cc1` (stereo not drawn), the growth was 116%.

For the compound `CCOC(=O)C1=C(CSC(=S)N(C2CCCCC2)C2CCCCC2)N(C)C(=O)NC1c1ccccc1` (stereo not drawn), the growth is 66.3%.

As for `COc1cccc2nc(Nc3ccc(NC(=O)c4ccc5ncccc5c4)cc3)ccc12`, the growth is 69.7%.

Consider `Cc1cc(NC(=O)COC(=O)c2sc3cc(F)ccc3c2Cl)no1`, for which the growth was 117%.

In the case of `CC/C=C\C[C@H](O)C/C=C1/C(=O)C(Cl)=C[C@@H]1C/C=C\CCCC(=O)O`, the growth is 58.5%.

For the compound `O=Nc1c(-c2c(O)[nH]c3ccc([N+](=O)[O-])cc23)[nH]c2ccc(O)cc12`, the growth is 4.59% (active).

Regarding `O=C(Nc1ccc(F)cc1)c1cc([N+](=O)[O-])ccc1O`, the growth was 81.5%.

In the case of `Cc1ccc(S(=O)(=O)OCC(=O)Nc2ccc(C(=O)O)c(O)c2)cc1`, the growth is 89.2%.

For `Cc1cc(C)c(NC(=O)c2sc3nc4c(cc3c2N)CN(Cc2ccccc2)CC4)c(C)c1`, the growth was 52.2%.

In the case of `COc1ccc(-c2nnc(COc3ccc(NS(=O)(=O)c4ccc(OC)cc4)cc3F)o2)cc1`, the growth was 84.7%.

For the compound `Cc1ccc2nc(-c3c(CCCO)noc3N)[nH]c(=O)c2c1`, the growth was 102%.

On to `O=[N+]([O-])c1ccc(S(=O)(=O)N2CCN(c3ccnc4cc(Cl)ccc34)CC2)c([N+](=O)[O-])c1`, for which the growth was 97.6%.

On to `CCN(Cc1ccc(CN(CC)C(=O)C(Cl)(Cl)Cl)cc1)C(=O)C(Cl)(Cl)Cl`, for which the growth is 78.3%.

Regarding `COc1ccc(Cn2cc(COc3cc(/C=C/C(=O)c4cc(OC)c(OC)c(OC)c4)ccc3OC)nn2)cc1`, the growth is 30.8%.

With `N#CC1=C(N)n2nc(-c3ccncc3)nc2NC1c1cccc2ccccc12` (stereo not drawn), the growth is 90.1%.

Regarding `COc1ccc(/C=C/C(=O)c2ccc(B(O)O)cc2)cc1O`, the growth was 64.8%.

Take `Nc1nc(-c2ccccc2)cs1`: the growth is 116%.

On to `NS(=O)(=O)c1ccc(NCC(=O)Nc2ccc(-c3nc4ccccc4s3)cc2)cc1`, for which the growth is 14.5%.

Regarding `COc1cc(Br)c(OC)cc1Br`, the growth is 97.7%.

For `COc1cc(NS(C)(=O)=O)ccc1Nc1c2ccc([N+](=O)[O-])cc2nc2c(C)cccc12`, the growth was 27%.

Consider `O=C(Nc1ccc(I)cc1)c1cccc([N+](=O)[O-])c1O`, for which the growth was 4.69% (active).

The test system of another test is MDA-MB-435 melanoma. The test is described as above. The note with it: 10 µM unless noted.
On to `CCSc1nnc(Nc2ccc(C(C)C)cc2)s1`, for which the growth is 86.7%.

For the compound `O=C(Cc1c(F)cccc1Cl)Nc1ccc(S(=O)(=O)Nc2ncccn2)cc1`, the growth was 101%.

Regarding `CC1(C)OC2COC3(C(=O)O)OC(C)(C)OC3C2O1` (stereo not drawn), the growth was 93.8%.

On to `COc1cc(-n2nc(C(=O)Nc3ccc(C(=O)O)cc3)nc2-c2ccccc2)cc(OC)c1OC`, for which the growth was 113%.

For the compound `CN1CCN(CCCOc2ccc3nc(Nc4ccc(C(F)(F)F)c(Cl)c4)ccc3c2)CC1`, the growth is -74.9% (active).

On to `COc1ccc(S(=O)(=O)NCCNc2nccc(-c3c(-c4ccccc4)nc4sccn34)n2)cc1`, for which the growth was 11.2%.

Consider `O=c1[nH]c(-c2cn(-c3ccc(Cl)cc3)nn2)nc2ccccc12`, for which the growth is 77.2%.

With `COc1ccc(S(=O)(=O)Nc2cc(/C=C\c3cc(OC)c(OC)c(OC)c3)cc(OC)c2OC)cc1OC`, the growth was -66.5% (active).

With `COc1ccc(-c2nc3sccn3c2-c2ccnc(NCCNS(=O)(=O)c3ccc(C(F)(F)F)cc3)n2)cc1`, the growth was 2.65% (active).

In the case of `CCN(CC)CCSc1c2ccc(Cl)cc2nc2ccc(OC)cc12`, the growth is 109%.

For `COc1ncc(-c2ccc3ncnc(Nc4cccc(Cl)c4)c3c2)cc1NS(=O)(=O)CCN1CCOCC1`, the growth is 11.8%.

For `O=c1[nH]c(CN2CCN(c3ccccc3F)CC2)nc2sc3c(c12)CCC3`, the growth is 118%.

`O=C(Nc1cccc(Cl)c1)c1cc([N+](=O)[O-])ccc1O`: the growth is 60.4%.

On to `Cc1cc(N/C=c2\sc3ncnn3c2=O)no1`, for which the growth is 97.6%.

Turning to `c1ccc2c(c1)Oc1ccccc1C2C1c2ccccc2Oc2ccccc21`, the growth was 99.4%.

With `CC(C)CCN(CCCNc1c2c(nc3ccccc13)CCCC2)CCC(C)C`, the growth was 89.3%.

Turning to `COc1cc(/C=C/C(=O)c2ccccc2O)ccc1OCCCOc1cc2c(cc1OC)C(=O)N1CCC[C@H]1C=N2`, the growth was -28.9% (active).

As to `O=C1NC(Cc2c[nH]c3ccccc23)C(=O)N1Cc1ccc(Cl)cc1` (stereo not drawn), the growth was 92.2%.

With `COc1ccc(C2CC(c3cccs3)=NN2c2ccc(S(=O)(=O)NC(=O)NCc3cccc(OC)c3)cc2)cc1` (stereo not drawn), the growth was 52.3%.

Take `CCOC(=O)C1=C(CSC(=S)N(C2CCCCC2)C2CCCCC2)N(C)C(=O)NC1c1ccccc1` (stereo not drawn): the growth is 58.1%.

On to `COc1cccc2nc(Nc3ccc(NC(=O)c4ccc5ncccc5c4)cc3)ccc12`, for which the growth was 88.7%.

In the case of `Cc1cc(NC(=O)COC(=O)c2sc3cc(F)ccc3c2Cl)no1`, the growth is 108%.

In the case of `CC/C=C\C[C@H](O)C/C=C1/C(=O)C(Cl)=C[C@@H]1C/C=C\CCCC(=O)O`, the growth is 19.3%.

As to `O=Nc1c(-c2c(O)[nH]c3ccc([N+](=O)[O-])cc23)[nH]c2ccc(O)cc12`, the growth was 9.35% (active).

Regarding `O=C(Nc1ccc(F)cc1)c1cc([N+](=O)[O-])ccc1O`, the growth was 72.2%.

As to `Cc1ccc(S(=O)(=O)OCC(=O)Nc2ccc(C(=O)O)c(O)c2)cc1`, the growth is 114%.

As for `Cc1cc(C)c(NC(=O)c2sc3nc4c(cc3c2N)CN(Cc2ccccc2)CC4)c(C)c1`, the growth is -18.6% (active).

With `COc1ccc(-c2nnc(COc3ccc(NS(=O)(=O)c4ccc(OC)cc4)cc3F)o2)cc1`, the growth is 81.4%.

Consider `Cc1ccc2nc(-c3c(CCCO)noc3N)[nH]c(=O)c2c1`, for which the growth is 110%.

For `O=[N+]([O-])c1ccc(S(=O)(=O)N2CCN(c3ccnc4cc(Cl)ccc34)CC2)c([N+](=O)[O-])c1`, the growth is 98.1%.

As for `CCN(Cc1ccc(CN(CC)C(=O)C(Cl)(Cl)Cl)cc1)C(=O)C(Cl)(Cl)Cl`, the growth was 83.7%.

On to `COc1ccc(Cn2cc(COc3cc(/C=C/C(=O)c4cc(OC)c(OC)c(OC)c4)ccc3OC)nn2)cc1`, for which the growth was 12.5%.

As to `N#CC1=C(N)n2nc(-c3ccncc3)nc2NC1c1cccc2ccccc12` (stereo not drawn), the growth was 88.1%.

Turning to `COc1ccc(/C=C/C(=O)c2ccc(B(O)O)cc2)cc1O`, the growth was 3.03% (active).

As to `Nc1nc(-c2ccccc2)cs1`, the growth is 107%.

Turning to `NS(=O)(=O)c1ccc(NCC(=O)Nc2ccc(-c3nc4ccccc4s3)cc2)cc1`, the growth is 77%.

With `COc1cc(Br)c(OC)cc1Br`, the growth is 105%.

With `COc1cc(NS(C)(=O)=O)ccc1Nc1c2ccc([N+](=O)[O-])cc2nc2c(C)cccc12`, the growth was 27.2%.

Regarding `O=C(Nc1ccc(I)cc1)c1cccc([N+](=O)[O-])c1O`, the growth is 14.2%.

These data come from PubChem BioAssay (NCI).
